High-throughput results (PubChem BioAssay)
GC-A act: GC-A (human) enzyme activation; HEK293 GC-A cells, cGMP TR-FRET, EC30 ANP; 0% at EC30 ANP, 100% saturating ANP; activation, % at 10 µM; hit rate 0.14% among 370,000; AID 1671463; in the data active means activation above about 40%
GC-B act: GC-B (human) receptor activation; P20594; HEK293-GC-B cells, CNP EC30, cGMP TR-FRET; 0% at EC30 CNP, 100% saturating CNP; activation, % at 10 µM; hit rate 0.11% among 370,000; AID 1920062;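 active means activation at 10 µM reaching about 35% in either raw or pattern-adjusted values, limit read from the data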
HIF act: HIF pathway transcriptional activation. hit rate 0.32% among 300,000. activation, % at 7.5 µM (by protocol). AID 1910. U2OS HRE-luciferase reporter, luminescence; normalized: DMSO 0%, desferrioxamine 100%;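 active means mean activation of at least 10% of the iron chelator positive control signal, with at least half of replicates also reaching 10%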
KLK7 zymogen act: activators of human kallikrein-7 zymogen; purified proKLK7, EDANS-DABCYL substrate fluorescence; 100% is mature enzyme control, 0% vehicle; activation, % at 7 µM; P49862; hit rate 0.9% among 370,000;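 active means activation above the mean of all tested compounds plus 3 SD, computed per campaign excluding outliers beyond control limits, cut at about 13% in these data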
Large screens that a line does not name were inactive. Compounds with a hit are over-represented: about 1.3% of the library has one in this group of screens.

COc1cccc(-n2c(SCC(=O)N3CCOCC3)nc3c([nH]c4ccccc43)c2=O)c1	HIF act 457
NC(=S)N/N=C1\CC(c2ccc3c(c2)OCCO3)Oc2ccc(F)cc21 (stereo not given)	GC-B act 42
Cc1ccc2c(c1)C1NC(=S)NC(C)(O2)C1C(=O)Nc1ccc(Cl)cc1 (stereo not given)	HIF act 51
Cc1csc(NC(=O)c2ccc(COc3cccc(Cl)c3)o2)n1	GC-B act 41 (no result: HIF act)
CC(=O)Nc1ccc2oc(-c3ccccc3)nc2c1	none
COc1ccc(OC)c(NC(=O)CCc2nnc3ccc(NCc4ccco4)nn23)c1	HIF act 17
CCC(=O)NCC[C@@H]1CCc2ccc3c(c21)CCO3	none (no result: HIF act)
COc1ccc2c(c1)O/C(=C\c1ccccc1C)C2=O	none
COc1ccc(CC(=O)N2CCN(C(=O)Cc3ccc(OC)cc3)CC2)cc1	HIF act 365
CCOC(=O)c1cc(-c2ccc(F)cc2)nc2c1c(=O)[nH]c(=O)n2Cc1ccccc1	GC-B act 43
Cc1ccc(Cl)cc1N1CCN(CC(O)COCc2ccco2)CC1 (stereo not given)	HIF act 194
CN(c1ccc(O)cc1)c1nc(O)c(C2=c3ccccc3=NC2=O)s1	GC-A act 41
CCCN(CC1CC1)c1c2c(nc3ncnn13)CCCC2	none (no result: HIF act)
O=C(CCCCCN1C(=O)C2C3C=CC(C3)C2C1=O)N1CCN(c2ncccn2)CC1 (stereo not given)	none (no result: HIF act)
c1ccc(CNc2ncnc3ccccc23)cc1	none
Oc1ccccc1N=N/C(=N/Nc1ccccc1O)c1ccccc1	none
CCS(=O)(=O)c1ccc(-c2cccc(NC(=O)COc3ccc(Cl)cc3)c2)nn1	none
C=CCn1c(SCC(=O)Nc2cc(C)on2)nc2c([nH]c3ccccc32)c1=O	none
CC(C)CNS(=O)(=O)/C=C/c1ccccc1CNC(=O)OC(C)(C)C	none (no result: HIF act)
Cc1oc(C(C)(C)C)cc1-c1cc(NC(=O)c2ccc([N+](=O)[O-])cc2)n[nH]1	GC-A act 44, GC-B act 57
CCCCN1C[C@@H]2CSCCS(=O)(=O)N2C1=O	none (no result: HIF act)
Cc1ccc(Cn2cc(CN3CC=CS3(=O)=O)nn2)cc1	none (no result: HIF act)
Cc1ccc(-n2c(SCC(=O)Nc3cc(C)on3)nc3c([nH]c4ccccc43)c2=O)cc1	GC-A act 79
O=C1/C(=C/c2cccc([N+](=O)[O-])c2)Oc2cc(O)ccc21	none
O=[N+]([O-])c1cccc(/C=N/Nc2nc(NCc3ccccc3)nc(N3CCOCC3)n2)c1O	HIF act 19
C=CCNC(=O)/C(=C/c1cn(-c2ccccc2)nc1-c1cccc([N+](=O)[O-])c1)NC(=O)c1ccccc1	HIF act 230
Cc1ccc(C(=O)Nc2cccc([N+](=O)[O-])c2)cc1S(=O)(=O)Nc1ccc(NC(=O)c2ccccc2)cc1	HIF act 140
COCCCN1C(=O)[C@H](CC(=O)NCC23CC4CC(CC(C4)C2)C3)[C@]2(C(=O)OC)CCCCC=C12	none (no result: HIF act)
Cc1nnc(-c2ccccc2)c(=O)n1/N=C/c1c(O)ccc2ccccc12	HIF act 69
Cn1c(N/N=C/c2cc3ccccc3nc2Cl)nc2ccccc21	HIF act 22
CCCCNC(=O)C[C@H]1C(=O)N(Cc2ccc(OC)cc2)C2=CCCCC[C@@]21C(=O)OC	none (no result: HIF act)
O=C(Nc1ccccc1)Nc1cccc2nsnc12	HIF act 11
CCOC(=O)/C(=N\Nc1cccc(C(F)(F)F)c1)N1CCOCC1	HIF act 708
O=C1ON=C(c2ccccc2)/C1=C/c1ccco1	GC-B act 35
COc1ccc(N/C(N)=N/c2nc(C)cc(C)n2)c(OC)c1	none
OC(COCc1ccco1)CN1CCN(C(c2ccccc2)c2ccccc2)CC1 (stereo not given)	none
O=C(CN1CCC(C(=O)c2ccc(Cl)cc2)CC1)Nc1ccc2c(c1)OCCO2	HIF act 74
CCCNC(=O)COc1cccc(C(=O)NCc2ccccc2)c1	none
C#CCNC(=O)C[C@@H]1C(=O)N(CC=C)C2=CCCCC[C@]21C(=O)OC	none (no result: HIF act)
CC(COc1ccc(S(C)(=O)=O)cc1)CN1CCC(C(O)(c2ccccc2)c2ccccc2)CC1 (stereo not given)	none (no result: HIF act)
CCOC(=O)c1cnc(-n2cc(C)cn2)nc1NCc1ccc2c(c1)OCO2	GC-B act 45
COc1ccc(/C=C2\SC(=O)N(CC(=O)N(C)C3CCS(=O)(=O)C3)C2=O)cc1 (stereo not given)	none
CC(=O)N1CCCN(C(=O)CN2C(=O)CC(C)(C)S(=O)(=O)c3ccccc32)CC1	none (no result: HIF act)
CN1CCCC(n2nc(Cc3ccc(Cl)cc3)c3ccccc3c2=O)CC1 (stereo not given)	GC-B act 118
COc1ccc(-c2cc(C(F)(F)F)nc(S(C)(=O)=O)n2)cc1	GC-A act 46
CC(=O)CC[C@H]1CC[C@]2(CCCN(C(=O)C3CCCC3)C2)O1	none (no result: HIF act)
COc1ccc(-n2c(SCC(=O)Nc3cc(C)on3)nc3c([nH]c4ccccc43)c2=O)cc1	GC-A act 77
Cc1ccnc(NC(c2cccnc2)c2ccc3cccnc3c2O)c1 (stereo not given)	HIF act 11
COc1ccccc1-c1cc(-c2ccc(O)cc2)nc(N)c1C#N	GC-A act 41
COc1cccc(C2NC(=S)NC3=C2CCc2ccccc23)c1 (stereo not given)	none
CCS(=O)(=O)c1ccc(-c2cccc(NC(=O)COc3ccccc3)c2)nn1	HIF act 60
CCOC(=O)c1c(C)[nH]c(C(=O)OCc2ccccc2F)c1C	HIF act 11
O=c1cnnc(N/N=C/c2ccccn2)[nH]1	HIF act 75
Cc1ccc(Nc2c(-c3ccccc3O)nc3cnccn23)cc1	GC-A act 48
C[N+]1(CCC(=O)c2ccccc2)CCCCC1	GC-A act 73
C[C@H]1[C@@H](NC(=O)C2CCOC2)CC[C@@]23CCCN2C(=O)CCC[C@@H]13 (stereo not given in full)	none (no result: HIF act, KLK7 zymogen act)
CCCC1OC23CCCCC2C(C#N)(C(=N)O3)C1(C#N)C#N (stereo not given)	none
COC(=O)C(C(=O)OC)C1OC23CN(S(=O)(=O)c4ccc(C)cc4)C=CC2(C)C3c2ccccc21 (stereo not given)	none (no result: HIF act)
COC(=O)C1=CC[C@@H](NC(=O)OC(C)(C)C)[C@H](O)[C@H]1O[Si](C)(C)C(C)(C)C	none (no result: HIF act, KLK7 zymogen act)
N#CCC[C@H]1CC[C@]2(CCCN(C(=O)C3CCCC3)C2)O1	none (no result: HIF act)
COc1cc(-c2cc(-c3ccc(O)cc3)nc(N)c2C#N)ccc1O	none
CCOC(=O)[C@@]12CN(C(=O)OC(C)(C)C)CC=C1N(Cc1ccc(OC)cc1)C(=O)[C@H]2CC(=O)NCc1ccccc1	none (no result: HIF act)
O=C(N/N=C\c1cc(Br)ccc1O)c1ccc(S(=O)(=O)N2CCCCC2)cc1	HIF act 37
